Abeta yeast res: restores growth of yeast expressing A-beta42 peptide. actives 0.063% (n = 410,000). AID 1347071. yeast expressing A-beta42, growth rescue, OD600, 48 h; response scale: 0% DMSO, 100% iron-clioquinol control. Potency, µM (highest dose often 46.1 µM), actives largely listed as activators; note: nearly all actives have a fitted effect of over 55% in size
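Yeast growth medium received pinned compounds, then yeast cells expressing toxic A-beta were added; plates incubated at 30 C for 48 hr. Growth read as absorbance at 600 nm, normalized to DMSO and equimolar FeCl3 plus clioquinol controls.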
aSyn rescue: inhibitors of alpha-synuclein toxicity in yeast | Yeast expressing alpha-synuclein, growth rescue, BacTiter-Glo, 24 h | Potency, µM (highest dose often 46.1 µM), for inactives: top-dose growth rescue (activation), hits mostly activators | actives 0.14% (n = 370,000) | AID 652106; note: % of control where 0% means no effect; nearly all actives have a fitted effect of over 65% in size
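Rescue of yeast growth: cells expressing toxic alpha-synuclein, induced in galactose at OD600 0.02, incubated with compound 24 h at 30 C. ATP luminescence quantified growth; inhibitors of toxicity appear as activators.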
FUS suppressor: rescues growth of FUS-expressing yeast; S. cerevisiae FUS-expressing, growth rescue, OD600, 24 h; Potency, µM (series often up to 76.6 µM), usual class: activators; actives 0.24% (n = 390,000);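 note: plate controls were DMSO vehicle for no effect and reference control for full effect; nearly all actives have a fitted effect of over 55% in size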
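Read-out: OD at 600 nm after 24hr at 30C, reporting rescue of FUS-induced yeast toxicity. Cells at OD 0.005 in galactose (2%) minimal medium; compounds tested in a dilution series; CP55940 titration from 92uM final as control.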
TDP43 rescue: rescues yeast growth from TDP-43 toxicity; TDP-43 expressing yeast growth rescue, BacTiter-Glo, 24 h; Potency, µM (highest dose often 46.1 µM), inactives show at the highest dose growth rescue (activation), usual class: activators; actives 1.8% (n = 410,000); AID 652104; note: % of control where 0% means no effect; nearly all actives have a fitted effect of over 50% in size
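Cell-based yeast growth screen: TDP-43 expression induced in galactose, inoculum OD600=0.02 after raffinose pregrowth to mid-log. Read-out BacTiter-Glo luminescence at 24 hr, 30 deg C; inhibition of toxicity seen as signal increase.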
Mito fusion yeast: inhibitors of mitochondrial division or activators of mitochondrial fusion. S. cerevisiae fusion-defective mutant growth rescue, CellTiterGlo 48 h. Potency, µM (top dose mostly 46.1 µM), for the others: top-dose growth rescue (activation), usual class: activators. actives 0.23% (n = 320,000); note: % of control where 0% means no effect; nearly all actives have a fitted effect of over 45% in size
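S. cerevisiae fusion-defective temperature-sensitive mutants (e.g. fzo1-1, mgm1-5) grown 48 h at 37C in YPEG (ethanol/glycerol non-fermentable) medium with 23 nl compound per well; growth rescue read as CellTiterGlo luminescence.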
Starred values were filed as active, the others as inactive; ! = not confirmed by another sample. Most compounds without a hit are left out; they make up all but 2.2% or so of the library. Calls come from the whole dose curve; as a rule, active = well fitted curve in the direction sought with a large enough effect; inconclusive = small, poorly fitted or top-dose-only effect, or another doubt; inactive = no such curve, though single readings can be large; an effect the other way counts as inactive or inconclusive. Potency is the fitted concentration of half-maximal effect.

What do the screens show for `Cc1ccc2onc(CC(=O)N3CCN(c4cccc(C)c4C)CC3)c2c1`?
Abeta yeast res: inactive; FUS suppressor: inconclusive; TDP43 rescue: 25.1µM*

What do the screens show for `COc1cc(-c2cc3nc(NC4CCCCC4)ccn3n2)cc(OC)c1OC`?
Abeta yeast res: inactive; aSyn rescue: 0.7%; FUS suppressor: inactive; TDP43 rescue: 35.5µM*

How did O=C(Nc1ccccc1)C1Cc2c(-c3ccc4c(c3)OCO4)ccnc2O1 (stereo not drawn) do in these assays?
Abeta yeast res: inactive; aSyn rescue: 15.8%; FUS suppressor: inactive; TDP43 rescue: 35.5µM*

Results for Nc1ccc2c(c1)C(=O)N(c1cccc3ccccc13)C2=O ?
Abeta yeast res: inactive; aSyn rescue: 11.2%; FUS suppressor: inactive; TDP43 rescue: 14.1µM*; Mito fusion yeast: 0.3%

What do the screens show for `C=CCn1cccc(C(=O)Nc2ccc(Cl)cc2)c1=O`?
Abeta yeast res: inactive; aSyn rescue: 2.0%; FUS suppressor: inactive; TDP43 rescue: 10µM*; Mito fusion yeast: inconclusive

Results for CCCCCCN1C[C@H](n2cc(COC(=O)c3ccccc3)nn2)[C@@H](O)C[C@@H]1c1ccc(C)cc1 ?
Abeta yeast res: inactive; aSyn rescue: -14.3%; FUS suppressor: inconclusive; TDP43 rescue: 35.5µM*

What do the screens show for `COc1ccccc1N1CCN(C(=O)c2ccc(-c3ccccc3)cc2)CC1`?
Abeta yeast res: inactive; aSyn rescue: 9.3%; FUS suppressor: inactive; TDP43 rescue: 17.8µM*; Mito fusion yeast: 3.0%

What do the screens show for `C[C@]12CC[C@@H]3c4ccc(O)cc4CC[C@H]3[C@@H]1CCC2=O`?
Abeta yeast res: inactive; aSyn rescue: 4.4%; FUS suppressor: inactive; TDP43 rescue: 4.47µM*; Mito fusion yeast: 5.8µM*!

What do the screens show for `Cc1cc(C)c2c(c1)/C(=C/C(=O)c1ccc(Br)s1)C(=O)N2`?
Abeta yeast res: inactive; aSyn rescue: -6.6%; FUS suppressor: inconclusive; TDP43 rescue: 17.8µM*; Mito fusion yeast: 0.4%

What do the screens show for `CCOc1ccc(S(=O)(=O)NCC(c2ccco2)S(=O)(=O)c2cccs2)cc1` (stereo not drawn)?
Abeta yeast res: inactive; FUS suppressor: inactive; TDP43 rescue: 26.2%

How did O=[N+]([O-])c1nn(-c2ccc3c(c2)OCCO3)n(O)c1=NCc1ccc(F)cc1Cl do in these assays?
Abeta yeast res: inactive; aSyn rescue: -0.6%; FUS suppressor: inactive; TDP43 rescue: 22.4µM*; Mito fusion yeast: 1.2%

How did O=C(Nc1ccc(Br)cc1)C1CCCC1 do in these assays?
Abeta yeast res: inactive; aSyn rescue: 0.8%; FUS suppressor: inactive; TDP43 rescue: 11.2µM*; Mito fusion yeast: 4.0%

What do the screens show for `C=C1C=C(C(F)F)n2ncc(C(=O)N3CCN(c4ccccc4)CC3)c2N1`?
aSyn rescue: -0.3%

What do the screens show for `COc1ccc(OCC(=O)NC2CC(=O)N(c3ccc4c(c3)OCCO4)C2)cc1` (stereo not drawn)?
Abeta yeast res: inactive; FUS suppressor: inconclusive; TDP43 rescue: 19.6%

Results for O=C(CCS(=O)(=O)c1cccc2nonc12)Nc1c(F)cccc1F ?
Abeta yeast res: inactive; FUS suppressor: inactive; TDP43 rescue: 7.0%

How did CCCCCCNc1ccc(/C=C/c2ccnc3ccccc23)cc1 do in these assays?
aSyn rescue: -65.4%

Results for COc1ccc(C(=O)NCCc2sc(-c3cccc(F)c3)nc2C)cc1 ?
Abeta yeast res: inactive; FUS suppressor: inconclusive; TDP43 rescue: 22.4µM*

Source: PubChem (National Center for Advancing Translational Sciences (NCATS))
